The source of these data is PubChem BioAssay.

The source made the active and inactive calls. Unless noted, how the calls were made is not given here.

In experiment [1] the test system is Wnt5a (protein binding on small-molecule microarray). Put plainly: small molecules binding Wnt5a protein – biophysical, small-molecule microarray, 635/667 nm fluorescence, primary screen (AID 1142).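 Further: fluorescence read at 667 nm with signal to noise per printed feature.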 To be noted: 635 nm fluorescence, higher = more signal.
Experiment [2] in a line: ATP-based viability of Huh7 replicon cells – cell-based, CellTiter-Glo luminescence, basal, 48 h, cytotoxicity control for HCV replication inhibitor project, primary screen (AID 1143).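 Further: Huh7 hepatoma cells carrying a hepatitis C replication reporter with no stimulus; test concentration not given here.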 As to conditions: higher = more signal, called active from +8 up or from −8 down.
Experiment [3] can be described thus: Pseudomonas biofilm growth suppression – PAO1 strain, BacTiter-Glo luminescence, LB-PBS, primary screen (AID 1144). To be noted: P. aeruginosa PAO1 biofilm, 12 h, higher = more signal.
Experiment [4] in a line: basal CRE-LacZ reporter activity in PC12 – cell-based, unstimulated, primary screen (AID 1145). To be noted: no forskolin, luminescence, 4.5 h, higher = more signal, called active from +8 up or from −8 down.
A short description of experiment [5]: forskolin-driven CRE-LacZ activity in PC12 – cell-based, CRE-LacZ reporter, forskolin-stimulated, primary screen (AID 1146).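 Further: PC12 cells with 6xCRE LacZ reporter stimulated by forskolin 10 µM; beta-galactosidase reporter signal reflecting CREB driven transcription.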 To be noted: luminescence, 4.5 h, higher = more signal, called active from +8 up or from −8 down.
For experiment [6], the target named is Streptavidin (Streptomyces avidinii) (UniProt P22629). Put plainly: compounds binding control protein streptavidin – biophysical, small-molecule microarray, 635/667 nm fluorescence, artefact control for SMM compound annotation, primary screen (AID 1147).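 Further: signal reflects streptavidin binding to arrayed compounds as a control protein.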 As to conditions: higher = more signal.
A short description of experiment [7]: probe aInhba binding on compound microarray – biochemical, small-molecule microarray, 635/667 nm fluorescence, primary screen (AID 1148).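 Further: score merges 667nm spot fluorescence with signal-to-noise for antibody binding to printed compounds.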 As to conditions: higher = more signal.
The target in experiment [8] is Torsin-1A (Homo sapiens) (UniProt O14656). Put plainly: TOR1A wild-type binding on microarray – cell lysate, small-molecule microarray, lysate, 635/667 nm, primary screen (AID 1149). To be noted: COS7 hTOR1A-WT lysate, 635 nm fluorescence, higher = more signal.
For experiment [9] the target is unchanged. Put plainly: torsin A mutant lysate binding on microarrays – cell lysate, small-molecule microarray, COS7 lysate, 635/667 nm fluorescence, primary screen (AID 1150).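 Further: score pools 667 nm emission and signal to noise measuring lysate protein binding.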 To be noted: COS7 hTOR1A mutant lysate, 635 nm fluorescence, higher = more signal.
Experiment [10] relates to Sonic hedgehog protein (Shh). Put plainly: Sonic hedgehog microarray binding compounds – biochemical, small-molecule microarray, 635/667 nm fluorescence, primary screen (AID 1151).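 Further: Shh protein binding to compounds spotted on small-molecule microarray slides; score combines spot fluorescence intensity with signal-to-noise across triplicate slides.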 To be noted: 635 nm fluorescence, higher = more signal.
The nature of experiment [11]: optical density shifts of acrAB sulA E. coli – strain DRC41, OD650, 48 h, E. coli filamentation inducer project, primary screen (AID 1152).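 Further: E. coli MC1000 strain DRC41 lacking acrAB efflux pump and sulA.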 To be noted: higher = more signal, called active from +8 up or from −8 down.
Experiment [12] in a line: probe aLefty1 binding on compound microarray – biochemical, small-molecule microarray, 635/667 nm fluorescence, primary screen (AID 1153).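 Further: score merges spot fluorescence with signal-to-noise ratio from the scanned slide images.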 As to conditions: higher = more signal.
Experiment [13] can be described thus: plasmodial surface anion channel blockers, osmotic lysis – cell-based, P. falciparum Indochina, OD700, 1 h, primary screen (AID 1154). To be noted: P. falciparum Indochina infected RBC osmotic lysis, higher = more signal, called active from +8 up or from −8 down.
Experiment [14] can be described thus: plasmodial surface anion channel blockers, osmotic lysis – cell-based, P. falciparum Indochina, OD700, 2 h, primary screen (AID 1155).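 Further: lysis reports solute entry through the parasite surface anion channel PSAC.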 As to conditions: P. falciparum Indochina infected erythrocytes, higher = more signal, called active from +8 up or from −8 down.
A short description of experiment [15]: changes in parasitized red cell lysis, either direction – P. falciparum Indochina, OD700, 3 h, PSAC antagonist project, primary screen (AID 1156). As to conditions: P. falciparum-infected erythrocytes, osmotic lysis, higher = more signal, called active from +8 up or from −8 down.
Experiment [16] is described as follows: plasmodial surface anion channel blockers, osmotic lysis – cell-based, P. falciparum Indochina, OD700, 18 h, primary screen (AID 1157). To be noted: P. falciparum Indochina infected erythrocytes, osmotic lysis OD700, 18 h; higher = more signal, called active from +8 up or from −8 down.
Experiment [17] is described as follows: S6 kinase pathway phospho-S6 level changes – cell-based, A549, cytoblot, luminescence, serum-stimulated, primary screen (AID 1158).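 Further: serum-stimulated A549 lung adenocarcinoma cells; signal is phosphorylated S6 detected by cytoblot immunostaining with HRP secondary.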 To be noted: 5 h, higher = more signal.
For experiment [18], the target named is NADPH oxidase 2 (Homo sapiens) (UniProt P04839). Put plainly: compounds shifting NOX2 Amplex Red fluorescence – cell-based, HEK293-NOX2, PMA-stimulated, NOX inhibitor project, primary screen (AID 1159). Further: test concentration not given here. As to conditions: 45 min, higher = more signal, called active from +8 up or from −8 down.
Experiment [19] has as its target NADPH oxidase 4 (Homo sapiens) (UniProt Q9NPH5). Put plainly: compounds shifting NOX4 Amplex Red fluorescence – cell-based, HEK293-NOX4, tetracycline-induced, NOX inhibitor project, primary screen (AID 1160). To be noted: HEK293-NOX4, Amplex Red H2O2 fluorescence, 45 min; higher = more signal, called active from +8 up or from −8 down.
Experiment [20] deals with NADPH oxidase 5 (Homo sapiens) (UniProt Q96PH1). Put plainly: compounds shifting NOX5 Amplex Red fluorescence – cell-based, HEK293-NOX5, NOX inhibitor project, primary screen (AID 1161). To be noted: HEK293-NOX5, ionomycin, 45 min, higher = more signal.
Chain of NADPH oxidase 5 (Homo sapiens) (Q96PH1 whole entry, looked up): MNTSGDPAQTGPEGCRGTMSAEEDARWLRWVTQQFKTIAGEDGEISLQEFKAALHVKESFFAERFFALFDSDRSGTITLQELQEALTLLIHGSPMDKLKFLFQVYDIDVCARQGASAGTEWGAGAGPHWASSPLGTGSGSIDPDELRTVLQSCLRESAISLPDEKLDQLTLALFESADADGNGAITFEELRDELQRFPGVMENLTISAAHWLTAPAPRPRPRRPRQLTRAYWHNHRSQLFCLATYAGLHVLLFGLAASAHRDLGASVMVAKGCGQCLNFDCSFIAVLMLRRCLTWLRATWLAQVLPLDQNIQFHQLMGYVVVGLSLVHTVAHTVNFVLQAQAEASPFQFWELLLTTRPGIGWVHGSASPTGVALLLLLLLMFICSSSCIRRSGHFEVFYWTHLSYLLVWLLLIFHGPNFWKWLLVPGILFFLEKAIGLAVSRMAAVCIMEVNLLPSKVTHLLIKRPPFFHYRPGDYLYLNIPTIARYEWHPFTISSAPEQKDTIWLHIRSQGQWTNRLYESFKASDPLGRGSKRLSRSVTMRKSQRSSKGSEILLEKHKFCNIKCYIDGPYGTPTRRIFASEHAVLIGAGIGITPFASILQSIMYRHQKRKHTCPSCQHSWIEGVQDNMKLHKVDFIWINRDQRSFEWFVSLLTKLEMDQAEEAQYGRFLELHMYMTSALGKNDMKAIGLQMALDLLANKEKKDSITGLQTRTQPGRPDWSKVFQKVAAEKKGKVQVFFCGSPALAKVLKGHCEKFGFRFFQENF

Chain of Torsin-1A (Homo sapiens) (O14656 whole entry, looked up): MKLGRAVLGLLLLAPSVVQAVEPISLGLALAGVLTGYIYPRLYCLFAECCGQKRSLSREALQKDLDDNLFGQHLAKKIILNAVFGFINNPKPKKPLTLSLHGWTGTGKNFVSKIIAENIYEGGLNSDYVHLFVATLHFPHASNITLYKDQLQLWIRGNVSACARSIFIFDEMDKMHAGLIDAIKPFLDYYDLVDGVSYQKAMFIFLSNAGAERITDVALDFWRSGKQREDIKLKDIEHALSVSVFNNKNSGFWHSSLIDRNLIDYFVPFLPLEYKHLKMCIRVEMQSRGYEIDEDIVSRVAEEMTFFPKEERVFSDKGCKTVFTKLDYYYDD
Chain of Streptavidin (Streptomyces avidinii) (P22629 whole entry, looked up): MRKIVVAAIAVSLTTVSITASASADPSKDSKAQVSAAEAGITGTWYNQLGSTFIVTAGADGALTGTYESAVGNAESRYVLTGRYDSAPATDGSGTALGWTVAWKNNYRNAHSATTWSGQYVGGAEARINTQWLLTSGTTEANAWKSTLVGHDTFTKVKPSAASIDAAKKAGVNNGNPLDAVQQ
Chain of NADPH oxidase 4 (Homo sapiens) (Q9NPH5 whole entry, looked up): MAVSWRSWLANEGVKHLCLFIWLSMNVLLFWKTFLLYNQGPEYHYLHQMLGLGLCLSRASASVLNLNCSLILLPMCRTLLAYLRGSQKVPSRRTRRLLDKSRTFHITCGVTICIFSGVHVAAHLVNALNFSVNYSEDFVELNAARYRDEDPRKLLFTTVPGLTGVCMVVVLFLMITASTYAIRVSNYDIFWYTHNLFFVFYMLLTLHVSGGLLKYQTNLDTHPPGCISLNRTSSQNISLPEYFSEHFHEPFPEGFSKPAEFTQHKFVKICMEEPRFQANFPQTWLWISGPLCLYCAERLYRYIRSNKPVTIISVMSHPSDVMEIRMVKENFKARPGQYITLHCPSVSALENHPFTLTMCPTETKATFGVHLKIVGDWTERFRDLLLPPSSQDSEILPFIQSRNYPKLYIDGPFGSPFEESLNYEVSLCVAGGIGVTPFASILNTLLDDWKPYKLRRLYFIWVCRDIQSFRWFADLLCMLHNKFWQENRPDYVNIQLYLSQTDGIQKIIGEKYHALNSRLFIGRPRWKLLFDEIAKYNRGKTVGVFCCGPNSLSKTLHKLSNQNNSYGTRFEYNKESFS
Chain of NADPH oxidase 2 (Homo sapiens) (P04839 whole entry, looked up): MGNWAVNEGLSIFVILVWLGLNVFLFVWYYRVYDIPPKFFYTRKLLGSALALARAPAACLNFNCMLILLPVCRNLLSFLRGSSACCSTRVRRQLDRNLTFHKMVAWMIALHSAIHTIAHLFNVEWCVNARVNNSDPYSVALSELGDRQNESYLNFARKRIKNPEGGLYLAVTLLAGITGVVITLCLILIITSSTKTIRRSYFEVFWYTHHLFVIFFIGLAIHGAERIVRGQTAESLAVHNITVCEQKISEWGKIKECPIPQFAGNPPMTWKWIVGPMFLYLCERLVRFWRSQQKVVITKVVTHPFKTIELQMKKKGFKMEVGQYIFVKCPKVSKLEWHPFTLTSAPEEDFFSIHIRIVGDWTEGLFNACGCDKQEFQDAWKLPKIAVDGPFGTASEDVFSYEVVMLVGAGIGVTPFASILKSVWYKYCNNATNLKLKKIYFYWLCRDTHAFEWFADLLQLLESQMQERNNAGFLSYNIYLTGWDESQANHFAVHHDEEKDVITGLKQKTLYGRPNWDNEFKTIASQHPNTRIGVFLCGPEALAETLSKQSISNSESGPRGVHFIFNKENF

Take `CC(C)CON=C1[C@H]2CCn3c(=O)n(C)c(=O)n3[C@H]2[C@H](O)[C@@H]2O[C@H]12`: the composite z-score in experiment [1] was 0.0208; in [6], 0.212; in [7], -0.0405; with Torsin-1A (Homo sapiens) [8], 0.558; in the experiment with Torsin-1A (Homo sapiens) [9], -0.0543; in experiment [10], 0.637. The composite z-score in experiment [12] is -0.0559. In addition, the z-score in [2] is 0.736 (inactive); in experiment [3] it was -0.279 (inactive); in experiment [4] it was 0.252 (inactive); in experiment [5], -0.28 (inactive); in experiment [11], -0.0031 (inactive); in experiment [13], -0.399 (inactive). Besides, the z-score in experiment [14] was -0.165 (inactive); in experiment [15], -0.607 (inactive); in experiment [16], -0.162 (inactive); in [17] it was -0.445; in experiment [18], -0.5 (inactive); in experiment [19], 0.0343 (inactive). Moreover, in experiment [20], the z-score was -0.0469.

For `CCOC(=O)[C@H](CC(C)C)NC(=O)CCC1CC(OC(=O)NCc2ccc3c(c2)OCO3)CC2(CCCC(COC(=O)NCCc3ccccc3OC)O2)O1` (stereo not given in full), the composite z-score in experiment [1] is 0.08; in [6], 0.512; in experiment [7], -0.128; with Torsin-1A (Homo sapiens) [8], -0.0035; with Torsin-1A (Homo sapiens) [9] it was 0.582; in [10], 1.19. The compound further had a composite z-score in experiment [12] of 0.0437. Besides, the z-score is -0.556 (inactive) in experiment [2]; 0.162 (inactive) in experiment [3]; -0.0755 (inactive) in experiment [4]; 0.101 (inactive) in [5]; -1.08 (inactive) in [11]; -1.67 (inactive) in [13]. Also, the z-score in [14] was -0.213 (inactive); in experiment [15], -1.01 (inactive); in [16], -0.143 (inactive); in experiment [17] it was -0.116; in experiment [18], 0.0807 (inactive); in experiment [19] it was 0.886 (inactive). Further, the z-score in experiment [20] was determined as 1.24.

For the compound `COc1ccc(O[C@H]2C=C[C@@H](c3ccccc3)O[C@@H]2COC(=O)NCc2cccc3ccccc23)cc1`, the composite z-score in experiment [1] is -0.092; in experiment [6], 0.493; in experiment [7] it was -0.218; with Torsin-1A (Homo sapiens) [8], 0.0485; in the experiment with Torsin-1A (Homo sapiens) [9], 0.225; in experiment [10] it was 0.401. This compound also had a composite z-score in [12] of -0.0046. Further, the z-score in experiment [2] is -1.55 (inactive); in [3], 0.928 (inactive); in experiment [4], 0.745 (inactive); in experiment [5], 1.56 (inactive); in experiment [11], -0.286 (inactive); in experiment [13], 2.71 (inactive). In addition, the z-score in [14] is 0.896 (inactive); in experiment [15], -0.119 (inactive); in experiment [16], 0.515 (inactive); in experiment [17], -0.553; in [18], 0.5 (inactive); in experiment [19] it was -0.0581 (inactive). In experiment [20], the z-score was -0.406.

`CCOC(=O)CCN1C(=O)[C@H]2[C@H]3[C@H](O)[C@H](O)CC(=NOCC(C)C)[C@@H]3CC[C@H]2C1=O`: the composite z-score was 0.0707 in experiment [1]; -0.483 in experiment [6]; -0.0986 in experiment [7]; 2.79 in the experiment with Torsin-1A (Homo sapiens) [8]; 2.77 with Torsin-1A (Homo sapiens) [9]; 1.1 in experiment [10]. Moreover, the composite z-score in [12] is -0.0051. The z-score in [2] was -1.76 (inactive); in [3] it was -0.123 (inactive); in experiment [4], 0.424 (inactive); in experiment [5], -0.209 (inactive); in experiment [11] it was -0.214 (inactive); in experiment [13], 6.67 (inactive). Besides, the z-score in experiment [14] was 0.232 (inactive); in experiment [15], -0.0758 (inactive); in [16], 0.134 (inactive); in experiment [17], -0.651; in [18] it was 0.913 (inactive); in experiment [19], 0.783 (inactive). Also, in [20], the z-score worked out at 0.295.

With `CON=C[C@@H](OC)[C@H](C)C=CCC(=O)OC`, the composite z-score is -0.115 in experiment [1]; -0.0172 in [6]; -0.0762 in [7]; 0.752 with Torsin-1A (Homo sapiens) [8]; -0.0215 in the experiment with Torsin-1A (Homo sapiens) [9]; 0.183 in experiment [10]. This compound also came in with a composite z-score in experiment [12] of -0.316. Further, the z-score in experiment [2] was -0.569 (inactive); in experiment [3], 0.157 (inactive); in experiment [4] it was 0.257 (inactive); in experiment [5], 0.034 (inactive); in [11], -2.24 (inactive); in experiment [13], 0.0283 (inactive). For the same compound, the z-score in experiment [14] is 0.325 (inactive); in [15], -0.779 (inactive); in [16], 0.22 (inactive); in experiment [17] it was 0.279; in experiment [18] it was 0.592 (inactive); in experiment [19] it was 0.358 (inactive). In addition, the z-score in [20] was -0.945.

Regarding `CCc1cc2c(nc1CC)CCN(CCC(C)=NOCC[C@@H]1C=C[C@H](OC(C)=O)[C@@H](COC(C)=O)O1)C2`, the composite z-score stood at 0.257 in experiment [1]; 1.78 in experiment [6]; 0.127 in [7]; 2.66 in the experiment with Torsin-1A (Homo sapiens) [8]; 1.66 with Torsin-1A (Homo sapiens) [9]; 1.32 in experiment [10]. In experiment [12], this compound had a composite z-score of 0.245. Further, the z-score in [2] is 0.0095 (inactive); in [3], -0.0152 (inactive); in [4], 3.88 (inactive); in [5] it was 0.329 (inactive); in experiment [11] it was -0.842 (inactive); in [13], 1.86 (inactive). The z-score in experiment [14] was 0.724 (inactive); in experiment [15], 0.77 (inactive); in experiment [16], 0.269 (inactive); in experiment [17], -1.04; in experiment [18], -0.572 (inactive); in experiment [19], 0.615 (inactive). In addition, the z-score in experiment [20] is 1.65.

`CCN1C(=O)[C@H]2[C@H]3[C@H](O)[C@H](O)CC(=NNC(=O)OCc4ccccc4)[C@@H]3CC[C@H]2C1=O`: the composite z-score in experiment [1] was 0.0743; in [6], 0.131; in experiment [7], -0.0986; in the experiment with Torsin-1A (Homo sapiens) [8], -0.425; with Torsin-1A (Homo sapiens) [9], 0.151; in experiment [10] it was 0.475. The compound further showed a composite z-score in experiment [12] of 0.122. Also, the z-score was 0.235 (inactive) in [2]; 0.511 (inactive) in experiment [3]; -0.746 (inactive) in experiment [4]; -0.506 (inactive) in experiment [5]; -0.0098 (inactive) in experiment [11]; -0.0022 (inactive) in experiment [13]. Moreover, the z-score is -0.51 (inactive) in experiment [14]; -0.698 (inactive) in experiment [15]; -0.0637 (inactive) in experiment [16]; -0.376 in experiment [17]; 0.424 (inactive) in experiment [18]; 0.525 (inactive) in experiment [19]. The z-score in experiment [20] is 0.296.

Turning to `CCN1C(=O)[C@H]2[C@@H]3C(=CC[C@H]2C1=O)C(=O)[C@H]1O[C@H]1[C@H]3O`, the composite z-score is 0.116 in [1]; 0.49 in experiment [6]; -0.183 in [7]; 0.734 in the experiment with Torsin-1A (Homo sapiens) [8]; 0.348 in the experiment with Torsin-1A (Homo sapiens) [9]; 1.64 in experiment [10]. In addition, the composite z-score in experiment [12] is -0.214. Moreover, the z-score in [2] was -5.2 (inactive); in [3], 1.41 (inactive); in experiment [4], 2.79 (inactive); in [5], 21.9 (active); in [11] it was -1.08 (inactive); in experiment [13], 1.17 (inactive). The z-score in experiment [14] was 0.497 (inactive); in experiment [15], 0.244 (inactive); in [16], 0.282 (inactive); in [17], -0.383; in [18], 0.428 (inactive); in experiment [19], -1.86 (inactive). In experiment [20], the z-score stood at 0.121.
